Measurements: PubChem BioAssay (Tox21)
Inconclusive results are not listed. Entries that show only a call come without a potency. Some structures have more than one record in an assay (separate samples or runs), and their calls can disagree. Activity calls are given as the source filed them. Unless noted, the call rests on the fitted dose curve; in most records, active means well fitted curve in the direction sought with a large enough effect in the repeat runs; inconclusive means weak or mixed curves; inactive means no such curve, though single readings can be large; an effect the other way counts as inactive or inconclusive.

Tests used:
[1] = molecular target: Estrogen receptor beta (Homo sapiens) (UniProt Q92731); assay: qHTS assay to identify small molecule antagonists of the estrogen receptor beta (ER-beta) signaling pathway (AID 1259378; active means well fitted inhibition curve with a large enough effect in the signal ratio in the repeat runs, not every such curve was filed as active; the % refers to the signal ratio; further: potency means the concentration at half of the fitted maximal effect); conditions: ER-beta-UAS-bla HEK293T, beta-lactamase FRET ratio, 16 h; series mostly up to 92.4 µM
Chain of Estrogen receptor beta (Homo sapiens) (Q92731 whole entry, looked up): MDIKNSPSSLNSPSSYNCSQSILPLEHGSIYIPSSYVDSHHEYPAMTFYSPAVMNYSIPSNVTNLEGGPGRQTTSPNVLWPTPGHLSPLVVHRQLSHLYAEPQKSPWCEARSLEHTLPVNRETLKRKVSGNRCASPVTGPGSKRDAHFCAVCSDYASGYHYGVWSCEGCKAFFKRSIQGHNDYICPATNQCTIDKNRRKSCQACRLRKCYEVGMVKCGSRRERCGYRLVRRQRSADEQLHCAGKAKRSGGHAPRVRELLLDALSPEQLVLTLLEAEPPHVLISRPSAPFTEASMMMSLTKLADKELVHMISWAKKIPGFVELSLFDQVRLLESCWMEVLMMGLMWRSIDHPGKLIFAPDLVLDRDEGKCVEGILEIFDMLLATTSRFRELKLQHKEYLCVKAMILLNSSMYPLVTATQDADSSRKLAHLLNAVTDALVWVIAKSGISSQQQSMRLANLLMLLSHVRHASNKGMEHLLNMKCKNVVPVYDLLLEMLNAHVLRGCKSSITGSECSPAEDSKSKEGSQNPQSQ
Outline: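 ER-beta-UAS-bla HEK293T (GripTite) cells in 2% charcoal-stripped FBS medium were preincubated 6 hr at 37C, dosed with compound, then stimulated with 1 nM E2 (final) for 16 hr; beta-lactamase reporter read by B/G FRET fluorescence after 2 hr substrate loading.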

[2] = qHTS assay to identify small molecule agonists of the estrogen receptor beta (ER-beta) signaling pathway - cell viability counter screen (AID 1259380); conditions: ER-beta-bla HEK293T viability, CellTiter-Glo luminescence, 16 h; series mostly up to 92.4 µM; further: nearly all actives have a fitted effect of over 30% in size; further: potency means the concentration at half of the fitted maximal effect
Outline: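 Same-well viability counter screen. Cells: ER-beta-UAS-bla HEK293T, plated 6 hr before compound, in 2% charcoal-stripped FBS. Compound exposure 16 hr, 37C; viability by CellTiter-Glo luminescence after 30 min at room temperature.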

[3] = molecular target: Androgen receptor (Homo sapiens) (UniProt P10275); assay: qHTS assay to identify small molecule agonists of the androgen receptor (AR) signaling pathway in the presence of an antagonist (AID 1259381; calls by dose curve; further: nearly all actives have a fitted effect of over 15% in size); conditions: MDA-kb2 MMTV-luciferase, AR agonist + nilutamide, 16 h; series mostly up to 92.4 µM
Chain of Androgen receptor (Homo sapiens) (P10275 whole entry, looked up): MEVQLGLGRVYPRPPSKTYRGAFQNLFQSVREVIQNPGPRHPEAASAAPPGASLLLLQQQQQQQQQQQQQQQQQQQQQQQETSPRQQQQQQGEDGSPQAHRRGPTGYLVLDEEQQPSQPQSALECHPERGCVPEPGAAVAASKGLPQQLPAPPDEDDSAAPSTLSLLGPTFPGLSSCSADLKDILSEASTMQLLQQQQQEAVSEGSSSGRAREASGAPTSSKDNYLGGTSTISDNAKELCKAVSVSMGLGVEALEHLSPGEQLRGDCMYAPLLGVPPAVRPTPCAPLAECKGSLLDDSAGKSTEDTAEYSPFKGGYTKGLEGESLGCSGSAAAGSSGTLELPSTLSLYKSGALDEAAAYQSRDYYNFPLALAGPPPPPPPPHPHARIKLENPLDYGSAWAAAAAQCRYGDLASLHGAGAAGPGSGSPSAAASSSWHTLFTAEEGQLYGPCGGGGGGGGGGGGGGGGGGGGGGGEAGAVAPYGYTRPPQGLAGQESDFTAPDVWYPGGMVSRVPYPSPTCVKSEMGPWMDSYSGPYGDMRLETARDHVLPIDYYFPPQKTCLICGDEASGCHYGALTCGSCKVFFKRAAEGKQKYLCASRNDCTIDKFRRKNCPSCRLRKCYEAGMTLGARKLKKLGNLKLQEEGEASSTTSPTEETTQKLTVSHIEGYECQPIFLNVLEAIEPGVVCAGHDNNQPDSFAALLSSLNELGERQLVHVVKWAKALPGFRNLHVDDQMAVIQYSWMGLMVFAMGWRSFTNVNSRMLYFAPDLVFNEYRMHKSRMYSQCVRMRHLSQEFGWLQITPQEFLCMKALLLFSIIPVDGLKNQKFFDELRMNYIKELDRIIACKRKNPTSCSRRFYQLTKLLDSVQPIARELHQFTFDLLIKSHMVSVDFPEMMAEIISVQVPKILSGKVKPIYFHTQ
Outline: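 Cells are MDA-kb2 (human breast carcinoma, MMTV-luc, AR/GR responsive). Nilutamide is present at 3.0uM final throughout; compounds are added at 15 concentrations and incubated 16hr at 37C before ONE-Glo luminescence detection.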

[4] = qHTS assay to identify small molecule antagonists of the estrogen receptor beta (ER-beta) signaling pathway - cell viability counter screen (AID 1259382); conditions: ER-beta-UAS-bla HEK293T viability, CellTiter-Glo luminescence, 16 h; series mostly up to 92.4 µM; further: nearly all actives have a fitted effect of over 55% in size; further: potency means the concentration at half of the fitted maximal effect
Outline: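 Following a 6 hr plating period, HEK293T cells carrying a UAS-driven beta-lactamase reporter under ER-beta control received compounds and 1nM E2 (final). After 16 hr at 37C and 2 hr substrate loading, CellTiter-Glo luminescence indicated viability.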

[5] = qHTS assay to identify small molecule agonists or antagonists of the thyroid stimulating hormone receptor (TSHR) signaling pathway - wild type cell line counter screen (AID 1259384; calls by dose curve); conditions: HEK293 wild type, cAMP HTRF counter-screen, stronger effect = higher value; series mostly up to 92.4 µM
Outline: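 Wild-type HEK293 cells were plated 18 h at 37 C/5% CO2, pin-dosed with compound plus Ro20-1724 medium, held 30 min at room temperature, then given cAMP-d2 and anti-cAMP-cryptate; fluorescence was read after 1 h. Fifteen concentrations, triplicate.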

[6] = qHTS assay to identify small molecule agonists of the estrogen receptor alpha (ER-alpha) signaling pathway in the presence of an antagonist - cell viability counter screen (AID 1259386); conditions: VM7Luc4E2 viability, CellTiter-Fluor fluorescence, 22 h; series mostly up to 92.4 µM;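 further: cells exposed to compounds for 22 h at 37 °C before the viability read; nearly all actives have a fitted effect of over 30% in size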; further: potency means the concentration at half of the fitted maximal effect
Outline: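 Cells are starved of estrogens for 5 days in charcoal-stripped serum, seeded for 24hr and co-treated with ICI-182,780 (10.0nM final) and test compounds. After 22hr at 37C, viability is read as CellTiter-Fluor fluorescence.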

[7] = qHTS assay to identify small molecule agonists of the androgen receptor (AR) signaling pathway in the presence of an antagonist - cell viability counter screen (AID 1259379); conditions: MDA-kb2 viability, CellTiter-Fluor, 16 h; series mostly up to 92.4 µM; further: nearly all actives have a fitted effect of over 25% in size; further: potency means the concentration at half of the fitted maximal effect
Outline: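 Fluorescence from CellTiter-Fluor, added after 15 hr and read 1 hr later, gave cell viability. Cells were MDA-kb2 exposed to compounds (15 concentrations) in the presence of 3.0uM nilutamide at 37C, 0% CO2.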

[8] = molecular target: Estrogen receptor (Homo sapiens) (UniProt P03372); assay: qHTS assay to identify small molecule agonists of the estrogen receptor alpha (ER-alpha) signaling pathway in the presence of an antagonist (AID 1259383; calls by dose curve; further: top concentration of the series differs between compounds; nearly all actives have a fitted effect of over 15% in size); conditions: VM7Luc4E2 cells, ERE-luciferase, +ICI-182,780, 22 h; series mostly up to 92.4 µM
Chain of Estrogen receptor (Homo sapiens) (P03372 whole entry, looked up): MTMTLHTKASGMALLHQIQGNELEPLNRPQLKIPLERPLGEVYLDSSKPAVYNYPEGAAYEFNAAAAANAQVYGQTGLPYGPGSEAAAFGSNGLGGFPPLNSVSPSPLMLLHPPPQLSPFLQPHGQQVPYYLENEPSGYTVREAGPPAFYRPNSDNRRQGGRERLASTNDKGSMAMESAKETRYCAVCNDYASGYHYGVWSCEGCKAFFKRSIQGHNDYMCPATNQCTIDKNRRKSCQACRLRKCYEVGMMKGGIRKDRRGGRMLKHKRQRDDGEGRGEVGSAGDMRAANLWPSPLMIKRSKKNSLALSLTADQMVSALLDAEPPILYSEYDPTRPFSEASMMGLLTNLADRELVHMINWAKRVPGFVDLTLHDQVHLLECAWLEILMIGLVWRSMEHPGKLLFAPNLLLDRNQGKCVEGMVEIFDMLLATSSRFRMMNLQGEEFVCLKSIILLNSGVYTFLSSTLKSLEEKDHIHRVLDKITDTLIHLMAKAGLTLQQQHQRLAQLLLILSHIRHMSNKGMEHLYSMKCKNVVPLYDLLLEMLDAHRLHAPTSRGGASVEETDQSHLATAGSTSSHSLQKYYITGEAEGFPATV
Outline: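 Cells are hormone-deprived for 5 days (charcoal-stripped FBS, no phenol red), plated for 24hr, spiked with 10.0nM ICI-182,780, then dosed at 15 concentrations. After 22hr at 37C, ONE-Glo luminescence reports ERE-luciferase activity.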

[9] = molecular target: Thyrotropin receptor (Homo sapiens) (UniProt P16473); assay: qHTS assay to identify small molecule antagonists of the thyroid stimulating hormone receptor (TSHR) signaling pathway (AID 1259385; calls by dose curve; further: nearly all actives have a fitted effect of over 20% in size; further: potency means the concentration at half of the fitted maximal effect); conditions: TSHR-HEK293 cAMP HTRF, TSH-stimulated antagonist mode; series mostly up to 92.4 µM
Chain of Thyrotropin receptor (Homo sapiens) (P16473 whole entry, looked up): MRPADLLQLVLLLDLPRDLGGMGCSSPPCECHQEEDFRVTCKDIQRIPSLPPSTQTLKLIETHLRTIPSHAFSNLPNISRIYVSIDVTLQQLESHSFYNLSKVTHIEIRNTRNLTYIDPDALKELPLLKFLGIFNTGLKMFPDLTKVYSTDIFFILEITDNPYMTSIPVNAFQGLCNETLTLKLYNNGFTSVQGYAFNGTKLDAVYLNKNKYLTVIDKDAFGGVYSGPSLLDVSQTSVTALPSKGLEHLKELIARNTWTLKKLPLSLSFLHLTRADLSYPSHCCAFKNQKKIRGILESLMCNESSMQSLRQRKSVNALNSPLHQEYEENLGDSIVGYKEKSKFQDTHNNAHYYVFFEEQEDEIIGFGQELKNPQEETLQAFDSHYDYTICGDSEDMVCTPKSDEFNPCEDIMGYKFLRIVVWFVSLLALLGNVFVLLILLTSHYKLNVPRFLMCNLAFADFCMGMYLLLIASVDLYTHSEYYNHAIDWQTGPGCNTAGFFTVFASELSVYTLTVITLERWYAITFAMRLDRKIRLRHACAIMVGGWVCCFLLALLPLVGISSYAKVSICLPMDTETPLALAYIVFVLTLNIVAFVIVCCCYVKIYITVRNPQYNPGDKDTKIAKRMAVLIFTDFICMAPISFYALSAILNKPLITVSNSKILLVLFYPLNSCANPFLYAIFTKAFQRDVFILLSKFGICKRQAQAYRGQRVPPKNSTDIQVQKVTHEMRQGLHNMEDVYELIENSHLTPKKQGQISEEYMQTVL
Outline: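 TSHR-HEK293 cells were plated and held 18 h at 37C/5% CO2, then given compound plus Ro20-1724 and stimulated with TSH at 1.5 ng/mL final. After 30 min at room temperature, cAMP was detected with cAMP-d2/anti-cAMP-cryptate (1 h) by fluorescence.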

Structure (SMILES) | Potency [1] | Potency [2] | Potency [3] | Potency [4] | outcome [5] | Potency [6] | Potency [7] | Potency [8] | Potency [9]
C=C(C)C(=O)OCC[N+](C)(C)C | inactive | inactive | inactive | inactive | inactive | inactive | – | – | –
Nc1ccc2cc(S(=O)(=O)O)cc(O)c2c1N=Nc1ccccc1C(F)(F)F | inactive | inactive | – | – | – | 48.6 µM (active) | 30.6 µM (active) | – | –
NNc1nc(-c2ccc([N+](=O)[O-])cc2)cs1 | inactive | – | inactive | inactive | – | 24.3 µM (active) | 48.6 µM (active) | inactive | –
CC(=O)N1CCN(c2ccc(OC[C@H]3CO[C@](Cn4ccnc4)(c4ccc(Cl)cc4Cl)O3)cc2)CC1 | 21.7 µM (active) | 48.6 µM (active) | – | – | inactive | 61.1 µM (active) | 54.5 µM (active) | – | –
O=[N+]([O-])c1ccccc1Nc1ccccc1 | inactive | – | – | inactive | inactive | – | inactive | inactive | –
CC(C)(C)C(=O)OCOC(=O)[C@@H]1N2C(=O)[C@@H](NC(=O)[C@H](N)c3ccccc3)[C@H]2SC1(C)C | inactive | inactive | – | – | inactive | inactive | inactive | inactive | inactive
CCCCCCCC/C=C/CCCCCCCC1=NCCN1CCO | 54.5 µM (active) | 27.3 µM (active) | inactive | 54.5 µM (active) | – | – | – | – | –
C/C=C(\C)C(=O)OCc1ccccc1 | inactive | inactive | – | inactive | inactive | inactive | inactive | – | –
CC(C)(C)NC(=O)[C@@H]1C[C@@H]2CCCC[C@@H]2CN1C[C@@H](O)[C@H](Cc1ccccc1)NC(=O)[C@H](CC(N)=O)NC(=O)c1ccc2ccccc2n1 | 17.5 µM (active) | 55.2 µM (active) | – | 61.9 µM (active) | inactive | 49.2 µM (active) | 61.9 µM (active) | – | –
O=C(NOCC1CC1)c1ccc(F)c(F)c1Nc1ccc(I)cc1Cl | 8.41 µM (active) | – | inactive | – | – | – | 29.8 µM (active) | inactive | –
NC(=O)C1(N2CCCCC2)CCN(CCCN2c3ccccc3CCc3ccc(Cl)cc32)CC1 | 11.9 µM (active) | – | – | 21.1 µM (active) | inactive | – | 23.7 µM (active) | – | –
O=C(O)c1ccc(Cl)c(Cl)c1 | inactive | – | inactive | inactive | inactive | inactive | inactive | inactive | inactive
O=C(Oc1ccccc1)c1ccccc1C(=O)Oc1ccccc1 | 48.6 µM (active) | – | inactive | inactive | – | – | – | – | –
O=CC=C(c1ccccc1)c1ccccc1 | 7.76 µM (active) | 27.5 µM (active) | – | – | inactive | inactive | – | inactive | inactive
CN(C)CCCOC1(Cc2ccccc2)CCCCCC1 | inactive | – | inactive | inactive | inactive | inactive | inactive | inactive | –
Clc1ccccc1C(c1ccccc1)(c1ccccc1)n1ccnc1 | 8.41 µM (active) | 17.2 µM (active) | – | – | inactive | 54.5 µM (active) and inactive | 30.6 µM (active) and inactive | inactive | 54.5 µM (active)
CC1=C(C(=O)OC(C)C)C(c2cccc([N+](=O)[O-])c2)C(C(=O)OC2CN(C(c3ccccc3)c3ccccc3)C2)=C(N)N1 (configuration not stated) | 16.8 µM (active) | 29.8 µM (active) | – | – | inactive | – | – | inactive | inactive
CCC(N)(CO)CO | inactive | inactive | – | inactive | – | inactive | inactive | – | –

Structure (SMILES) | Potency [1] | Potency [2] | Potency [3] | Potency [4] | outcome [5] | Potency [6] | Potency [7] | Potency [8] | Potency [9]
CCN(CC)CCNC(=O)c1c(C)[nH]c(/C=C2\C(=O)Nc3ccc(F)cc32)c1C | 33.5 µM (active) | 11.9 µM (active) | – | 11.9 µM (active) | – | 2.98 µM (active) | 29.8 µM (active) | – | –
O=c1c(-c2ccccc2)c1-c1ccccc1 | 10.6 µM (active) | inactive | – | inactive | inactive | inactive | – | inactive | inactive
Cc1cc2c(cc1C(F)(F)F)N(C(=O)Nc1ccc(Oc3cccnc3C)nc1)CC2 | 19.6 µM (active) | – | – | inactive | – | – | – | – | –
CSc1cnc(C)cn1 | inactive | – | – | inactive | inactive | – | inactive | inactive | inactive
Fc1ccc(C(c2ccc(F)cc2)N2CCN(C/C=C/c3ccccc3)CC2)cc1 | 16.8 µM (active) | – | – | – | inactive | inactive | – | inactive | inactive
Cc1cccc(S(=O)(=O)O)c1C | inactive | – | – | – | inactive | inactive | inactive | inactive | inactive
CC(=O)SC[C@@H](Cc1ccccc1)C(=O)NCC(=O)OCc1ccccc1 | inactive | – | – | inactive | inactive | – | – | inactive | 23.7 µM (active)
CCCN(CCC)C(=O)C(CCC(=O)OCCCN1CCN(CCOC(=O)Cc2c(C)n(C(=O)c3ccc(Cl)cc3)c3ccc(OC)cc23)CC1)NC(=O)c1ccccc1 (configuration not stated) | – | 10.6 µM (active) | inactive | – | inactive | 21.1 µM (active) | inactive | – | –
CSc1ccc(/C=C2/C(C)=C(CC(=O)O)c3cc(F)ccc32)cc1 | – | 10.6 µM (active) | inactive | – | inactive | inactive | inactive | inactive | inactive
CC1=NC(C)OC1C (configuration not stated) | – | inactive | inactive | inactive | inactive | inactive | inactive | – | inactive
Cc1nc(-c2ccc3c(c2)CCN(CCC2CCC(NC(=O)/C=C/c4ccc(F)cc4)CC2)CC3)no1 (configuration not stated) | – | inactive | inactive | inactive | inactive | inactive | inactive | inactive | –
CCCCC(CC)CN=C(N)NC(N)=NCCCCCCN=C(N)NC(N)=NCC(CC)CCCC (configuration not stated) | – | 23.7 µM (active) | inactive | – | – | 23.7 µM (active) | 18.8 µM (active) | inactive | –
Cc1cc(O)c(C(C)(C)C)cc1Sc1cc(C(C)(C)C)c(O)cc1C | – | 19.3 µM (active) | inactive | 24.3 µM (active) | inactive | – | 30.6 µM (active) | inactive | –
CCCCCCCCCCCCCC[P+](CCCC)(CCCC)CCCC (tested in a mixture with another compound) | – | 19.4 µM (active) | inactive | 27.5 µM (active) | inactive | 8.69 µM (active) | 7.74 µM (active) | inactive | 69 µM (active)
COC(=O)c1cc(Cl)ccc1OC | – | inactive | inactive | inactive | inactive | – | inactive | inactive | –
CN(C)[C@@H]1C(=O)C(C(N)=O)=C(O)[C@@]2(O)C(=O)C3=C(O)c4c(O)cccc4C[C@H]3C[C@@H]12 | – | inactive | – | inactive | inactive | inactive | inactive | inactive | inactive
CCC(C)(C)C1CCCCC1OC(C)=O (configuration not stated) | – | inactive | – | inactive | inactive | – | inactive | – | inactive
Nc1c(Cl)cc(Cl)cc1Cl | – | inactive | – | inactive | inactive | – | inactive | – | inactive
